Shown are actives, neighbours in structure and some others; about 3.6% of the full set was active somewhere.
Pf apPOL block: Pf-apPOL DNA polymerase inhibition; Recombinant Pf-apPOL, molecular beacon fluorescence, 1.5 h; inhibition, % at 10 µM; 0.25% of 210,000 active
mHTT-CaM PPI inh: disrupts binding of mutant huntingtin to calmodulin. P42858. 3.6% of 190,000 active. AlphaScreen His-mHTT/GST-CaM binding, luminescence. inhibition, % at 15 µM;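 note: 0% = both proteins with DMSO and 100% = one protein alone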
* hit, by the source's call. Cut-off read from the data, not from the text of the source: active = inhibition above about 50%; inactive = the rest.

Screening Cc1cc(C)c(S(=O)(=O)N2CCCC2=O)c(C)c1 returned Pf apPOL block -12 and mHTT-CaM PPI inh -11.
Screening CCOc1ccccc1NC(=O)CN(c1ccccc1C)S(C)(=O)=O returned Pf apPOL block -2 and mHTT-CaM PPI inh 0.
O=C(Nc1cccc2cccnc12)c1ccc(Cl)cc1Cl was read as Pf apPOL block -5 and mHTT-CaM PPI inh -8.
COc1ccc(-c2noc(C3CCN(CC(=O)Nc4c(C)cccc4Cl)CC3)n2)cc1 was read as Pf apPOL block -4 and mHTT-CaM PPI inh -2.
Screening Cc1ccccc1CC(=O)NCCCn1ncccc1=O returned Pf apPOL block -2 and mHTT-CaM PPI inh -9.
Screening Oc1c(C=Nc2ccc(Br)cc2)[nH]c2ccc(Br)c(Cl)c12 returned Pf apPOL block -7 and mHTT-CaM PPI inh 58*.
Screening Cc1nc(C2CCN(Cc3cccs3)CC2)n[nH]1 returned Pf apPOL block -4 and mHTT-CaM PPI inh -10.
`O=S(=O)(c1cc(F)cc(F)c1)N1CCC2(C1)Nc1cccnc1NC2=NC1CCCC1` (stereo not drawn) gave Pf apPOL block 1 and mHTT-CaM PPI inh 13.
Screening Cc1ccc2c(c1)/C(=C/c1ccccc1Cl)C(=O)N2 returned Pf apPOL block -3 and mHTT-CaM PPI inh 16.
O=C1CCCC2=C1C(c1ccccc1Cl)n1c(nc3ccccc31)N2 (stereo not drawn) was read as Pf apPOL block -12 and mHTT-CaM PPI inh -5.
Screening COCC(=O)N1CCc2c(c(C(=O)NCc3cccc(C)c3)nn2C)C1 returned Pf apPOL block -3 and mHTT-CaM PPI inh -2.
Cc1ccc(-c2nc3ccccn3c2NC(=O)c2cccs2)cc1 was read as Pf apPOL block -1 and mHTT-CaM PPI inh 22.
For O=C1NC(/C=C/c2ccc3c(c2)OCO3)Nc2sc3c(c21)CCCC3 (stereo not drawn) the results were Pf apPOL block -14 and mHTT-CaM PPI inh 9.
`COc1ccc(Cl)cc1C(=O)Nc1ccc(CC#N)cc1` gave Pf apPOL block -6 and mHTT-CaM PPI inh 4.
Screening CCC(=O)NC(c1ccccc1OC)c1cc(Cl)c2cccnc2c1O (stereo not drawn) returned Pf apPOL block 2 and mHTT-CaM PPI inh 87*.
Screening Cc1cc(=O)n(CC(=O)N(C)c2ccccc2)c(N2CCCC2)n1 returned Pf apPOL block 0 and mHTT-CaM PPI inh 4.
Screening O=C(c1ccc(Cl)cc1Cl)N1CCCN(C(=O)c2ccc(Cl)cc2Cl)CC1 returned Pf apPOL block -2 and mHTT-CaM PPI inh 10.
For CC(=O)c1ccc(NC2=C(N3CCCC3)C(=O)c3ccccc3C2=O)cc1 the results were Pf apPOL block -6 and mHTT-CaM PPI inh 86*.
For CC(C)n1cnnc1C1CCN(C(=O)c2ccsc2)CC1 the results were Pf apPOL block 2 and mHTT-CaM PPI inh -9.
`Cc1cc(NCc2ccc([N+](=O)[O-])cc2)ccc1Br` gave Pf apPOL block -2 and mHTT-CaM PPI inh 58*.
CC(C)Sc1ccc(Cc2nnc(NC(=O)Cc3ccc(F)cc3)o2)cc1 was read as Pf apPOL block -21 and mHTT-CaM PPI inh -18.
`CC1CCN(CC2CCN(S(=O)(=O)c3cccc(C(F)(F)F)c3)CC2)CC1` gave Pf apPOL block 0 and mHTT-CaM PPI inh -17.
`Cc1cccc(NC(=O)C2CCc3sc(C(=O)N4CCOCC4)cc3C2)c1` (stereo not drawn) gave Pf apPOL block -9 and mHTT-CaM PPI inh 20.
For COC(=O)C12CC3CC(CC(NC(=O)c4ccc(=O)oc4)(C3)C1)C2 the results were Pf apPOL block 66* and mHTT-CaM PPI inh 14.
Screening COC(=O)C(NC(=O)N1CCC(c2nc(C(=O)N(C)C)c(C)o2)CC1)c1ccccc1 (stereo not drawn) returned Pf apPOL block -9 and mHTT-CaM PPI inh 14.
`CCC(=O)NC(c1ccccc1)c1cc([N+](=O)[O-])c2cccnc2c1O` (stereo not drawn) gave Pf apPOL block 1 and mHTT-CaM PPI inh 100*.
For O=C(Nc1cnc(N2CCCC2)nc1)c1ccc(Br)o1 the results were Pf apPOL block -4 and mHTT-CaM PPI inh 1.
Screening Cc1cccc(/C=C/c2ccc3cccc(O)c3n2)c1O returned Pf apPOL block -3 and mHTT-CaM PPI inh 38.
O=[N+]([O-])c1cccc(S(=O)(=O)n2cc(Br)cn2)c1 was read as Pf apPOL block -2 and mHTT-CaM PPI inh 80*.
`CC(C)(C)c1nc(CN2CCCCC2)cc(CN2CCCCC2)c1O` gave Pf apPOL block -8 and mHTT-CaM PPI inh 2.
`Oc1ccc(Oc2ncc(Cl)cc2Cl)cc1` gave mHTT-CaM PPI inh -3.
For COc1ccccc1N1COc2cc(C)c(Cl)c(C)c2C1 the results were Pf apPOL block -1 and mHTT-CaM PPI inh 100*.
`COc1ccc(C2=NN(C(=O)CN3CCCCC3)C(c3ccccc3Cl)C2)cc1` (stereo not drawn) gave Pf apPOL block -1 and mHTT-CaM PPI inh 9.
For Cc1nc(C(=O)Nc2ccc(Oc3ccccc3)cc2)c(C)n1C1CCN(C)CC1 the results were Pf apPOL block -6 and mHTT-CaM PPI inh 82*.
Screening Cc1oc2ccc(OCc3ccccc3)cc2c1C(=O)O returned Pf apPOL block 0 and mHTT-CaM PPI inh -5.
Cc1cc(-c2onc(C)c2C(N)=NOC(=O)c2ccccc2)no1 was read as Pf apPOL block -2.
`Cc1cc(-c2ccccc2)n(-c2cc(Nc3cccc(C(F)(F)F)c3)ncn2)n1` gave Pf apPOL block -3 and mHTT-CaM PPI inh 93*.
Nc1ccc(-c2ccc(S(=O)(=O)c3ccc(-c4ccc(N)cc4)cc3)cc2)cc1 was read as Pf apPOL block -2 and mHTT-CaM PPI inh 62*.
For COc1ccc(C2SCCN2S(=O)(=O)c2ccccc2)cc1[N+](=O)[O-] (stereo not drawn) the results were Pf apPOL block 14 and mHTT-CaM PPI inh 9.
`CC(C)=CCc1c(O)cc(O)c2c1OC(c1ccccc1)CC2=O` (stereo not drawn) gave Pf apPOL block -2 and mHTT-CaM PPI inh 51*.
`COc1cccc(C2CC(c3cccc(C)c3)=NN2C(=O)CN2CCCCC2)c1` (stereo not drawn) gave Pf apPOL block -4 and mHTT-CaM PPI inh 55*.
For COc1cc(C2Nc3c(C)cccc3C3C=CCC32)cc(Br)c1OC (stereo not drawn) the results were Pf apPOL block -2 and mHTT-CaM PPI inh 0.
Screening COc1ccc(NC(=O)CCN2CCN(c3ccccc3)CC2)c(OC)c1 returned Pf apPOL block -8 and mHTT-CaM PPI inh 6.
Cc1nccn1-c1cc(N2CCC(C(=O)Nc3ccc(OC(F)(F)F)cc3)CC2)ncn1 was read as Pf apPOL block -5 and mHTT-CaM PPI inh 12.
Screening COc1cc(NC(=O)N2CCOc3ccc(C)cc32)cc(OC)c1OC returned Pf apPOL block -7 and mHTT-CaM PPI inh 8.
For COc1ccc(OC)c(N2CCN(Cc3cccc(C)c3)C(C)C2=O)c1 (stereo not drawn) the results were Pf apPOL block 1 and mHTT-CaM PPI inh 62*.
For CCOc1ccc(CN2CCc3nc(N4CCN(CC)CC4)ncc3C2)cc1OCC the results were Pf apPOL block -4 and mHTT-CaM PPI inh 20.
`COc1ccc(C2C(C(=O)N(C)c3ccc(Cl)cc3)CC(=O)N2c2ccc(OC)cc2)cc1` (stereo not drawn) gave Pf apPOL block -2 and mHTT-CaM PPI inh 87*.
CCOC(=O)CNC(=O)C1CCCc2c1[nH]c1ccc(Cl)cc21 (stereo not drawn) was read as Pf apPOL block 1 and mHTT-CaM PPI inh 100*.
